# Counter-ions that a name gives are not always drawn.
# Columns and labels:
# Details in all cases: treatment time: 24 h
# [1] = test system: A549-ACTB-RAB5A; test: lowest phenotypically active concentration; higher = less potent
# Outline: (§1)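 Live-cell features were measured per well and normalised to solvent control wells after fifteen gene-edited A549, HepG2 and WPMY1 reporter lines had been treated for 24 h at 0.3, 1, 3 or 9 µM in four wells each. A condition was deviating when ≥3 of 4 wells sat beyond the 95th percentile of control Euclidean distances. It was reproducible when the median replicate Pearson correlation exceeded the 95th percentile of non-replicates. Phenotypic activity demanded both.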
# [2] = test system: WPMY1-GM130-SQSTM1; test: as above
# Outline: as §1
# [3] = test system: A549-ACTB-RAB5A; test: phenotypically active (imaging signature differs from DMSO and reproducible) at any of 0.3-9 uM (binary (1 = active, 0 = inactive)); higher = active
# Outline: as §1
# [4] = test system: A549-CANX-COX4; test: as above
# Outline: as §1
# [5] = test system: A549-GM130-SQSTM1; test: as above
# Outline: as §1
# [6] = test system: A549-TP53BP1-CLTA; test: as above
# Outline: as §1
# [7] = test system: A549-TUBA1B-RELA; test: as above
# Outline: as §1
# [8] = test system: HepG2-ACTB-RAB5A; test: as above
# Outline: as §1
# [9] = test system: HepG2-CANX-COX4; test: as above
# Outline: as §1
# [10] = test system: HepG2-GM130-SQSTM1; test: as above
# Outline: as §1
# [11] = test system: HepG2-TP53BP1-CLTA; test: as above
# Outline: as §1
# [12] = test system: HepG2-TUBA1B-RELA; test: as above
# Outline: as §1
# [13] = test system: WPMY1-ACTB-RAB5A; test: as above
# Outline: as §1
# [14] = test system: WPMY1-CANX-COX4; test: as above
# Outline: as §1
# [15] = test system: WPMY1-GM130-SQSTM1; test: as above
# Outline: as §1
# [16] = test system: WPMY1-TP53BP1-CLTA; test: as above
# Outline: as §1
# [17] = test system: WPMY1-TUBA1B-RELA; test: as above
# Outline: as §1
# [18] = test system: A549-GM130-SQSTM1; test: lowest phenotypically active concentration; higher = less potent
# Outline: as §1
# [19] = test system: A549-TUBA1B-RELA; test: as above
# Outline: as §1
# [20] = test system: HepG2-ACTB-RAB5A; test: as above
# Outline: as §1
SMILES,lowest phenotypically active concentration [1] [µM],lowest phenotypically active concentration [2] [µM],phenotypically active [3],phenotypically active [4],phenotypically active [5],phenotypically active [6],phenotypically active [7],phenotypically active [8],phenotypically active [9],phenotypically active [10],phenotypically active [11],phenotypically active [12],phenotypically active [13],phenotypically active [14],phenotypically active [15],phenotypically active [16],phenotypically active [17],lowest phenotypically active concentration [18] [µM],lowest phenotypically active concentration [19] [µM],lowest phenotypically active concentration [20] [µM]
Cc1cccc(-c2n[nH]cc2-c2ccc(F)c(-c3cnn(CCO)c3)c2)n1,9,9,1 (active),0 (inactive),0 (inactive),0 (inactive),0 (inactive),0 (inactive),1 (active),0 (inactive),1 (active),0 (inactive),1 (active),1 (active),1 (active),1 (active),1 (active),,,
C[C@@H]1CCN(C(=O)CC#N)C[C@@H]1N(C)c1ncnc2[nH]ccc12,9,,1 (active),0 (inactive),0 (inactive),0 (inactive),0 (inactive),0 (inactive),1 (active),1 (active),1 (active),0 (inactive),0 (inactive),0 (inactive),0 (inactive),0 (inactive),0 (inactive),,,
Cc1cccc(-c2nn(C(=S)Nc3ccccc3)cc2-c2ccnc3ccccc23)n1,,9,0 (inactive),1 (active),1 (active),0 (inactive),1 (active),1 (active),1 (active),1 (active),1 (active),1 (active),1 (active),1 (active),1 (active),1 (active),1 (active),9,3,9
CC(C)c1ccc(-c2cc(=O)c3ccccc3o2)cc1,9,3,1 (active),0 (inactive),0 (inactive),0 (inactive),0 (inactive),0 (inactive),0 (inactive),0 (inactive),0 (inactive),0 (inactive),0 (inactive),0 (inactive),1 (active),0 (inactive),0 (inactive),,,
O=S(=O)(c1ccccc1)N(CC(F)(F)F)c1ccc(C(O)(C(F)(F)F)C(F)(F)F)cc1,,,0 (inactive),0 (inactive),1 (active),0 (inactive),0 (inactive),0 (inactive),0 (inactive),0 (inactive),0 (inactive),0 (inactive),0 (inactive),0 (inactive),0 (inactive),0 (inactive),0 (inactive),9,,
O=C1NCCCc2c1oc1ccc(O)cc21,9,9,1 (active),0 (inactive),0 (inactive),0 (inactive),0 (inactive),0 (inactive),1 (active),0 (inactive),0 (inactive),1 (active),1 (active),0 (inactive),1 (active),0 (inactive),1 (active),,,
Cc1cccc(C)c1OCC(C)N (stereo unspecified) [mexiletine],,≤ 0.3,0 (inactive),1 (active),0 (inactive),1 (active),0 (inactive),1 (active),0 (inactive),0 (inactive),0 (inactive),0 (inactive),0 (inactive),0 (inactive),1 (active),0 (inactive),0 (inactive),,,≤ 0.3
O=C(O/N=C1\c2ccccc2-c2nc3ccccc3nc21)c1ccco1,9,,1 (active),0 (inactive),0 (inactive),0 (inactive),0 (inactive),0 (inactive),0 (inactive),0 (inactive),0 (inactive),0 (inactive),1 (active),1 (active),0 (inactive),1 (active),1 (active),,,
N=C(N)NC(=N)NCCc1ccccc1 [phenformin],,,0 (inactive),1 (active),1 (active),0 (inactive),0 (inactive),0 (inactive),0 (inactive),0 (inactive),0 (inactive),0 (inactive),0 (inactive),0 (inactive),0 (inactive),0 (inactive),0 (inactive),9,,
CCOC(=O)N1CCC(=C2c3ccc(Cl)cc3CCc3cccnc32)CC1 [loratadine],9,,1 (active),0 (inactive),0 (inactive),0 (inactive),0 (inactive),0 (inactive),1 (active),0 (inactive),0 (inactive),0 (inactive),0 (inactive),0 (inactive),0 (inactive),0 (inactive),0 (inactive),,,
Cc1nc2sccn2c(=O)c1CCN1CCC(=C(c2ccc(F)cc2)c2ccc(F)cc2)CC1 [Ritanserin],9,9,1 (active),0 (inactive),0 (inactive),0 (inactive),0 (inactive),0 (inactive),0 (inactive),1 (active),0 (inactive),1 (active),0 (inactive),0 (inactive),1 (active),0 (inactive),0 (inactive),,,
CCCOc1ccn2c(C(C)=O)cc(-c3ccccc3S(C)(=O)=O)c2c1,,,0 (inactive),0 (inactive),1 (active),0 (inactive),0 (inactive),0 (inactive),0 (inactive),0 (inactive),0 (inactive),0 (inactive),0 (inactive),0 (inactive),0 (inactive),0 (inactive),0 (inactive),9,,
Cc1cccc(CN2CCN(C(c3ccccc3)c3ccc(Cl)cc3)CC2)c1 (stereo unspecified) [Meclizine dihydrochloride],9,,1 (active),0 (inactive),0 (inactive),0 (inactive),0 (inactive),0 (inactive),0 (inactive),0 (inactive),0 (inactive),1 (active),0 (inactive),0 (inactive),0 (inactive),0 (inactive),0 (inactive),,,
CC(C)NC[C@H](O)COc1cccc2ccccc12 [(S)-(-)-Propranolol hydrochloride],,,0 (inactive),0 (inactive),1 (active),0 (inactive),0 (inactive),0 (inactive),0 (inactive),0 (inactive),0 (inactive),0 (inactive),0 (inactive),0 (inactive),0 (inactive),0 (inactive),0 (inactive),9,,
OCCOCCN1CCN(C2=Nc3ccccc3Sc3ccccc32)CC1 [Quetiapine hemifumarate],,,0 (inactive),0 (inactive),1 (active),0 (inactive),0 (inactive),0 (inactive),0 (inactive),0 (inactive),0 (inactive),0 (inactive),0 (inactive),0 (inactive),0 (inactive),0 (inactive),0 (inactive),9,,
Cn1cc(-c2ccc3nnc(Sc4ccc5ncccc5c4)n3n2)cn1,,1,0 (inactive),1 (active),0 (inactive),1 (active),0 (inactive),1 (active),0 (inactive),0 (inactive),0 (inactive),0 (inactive),0 (inactive),0 (inactive),1 (active),0 (inactive),0 (inactive),,,1
C=C1CC[C@H](O)C/C1=C\C=C1\CCC[C@]2(C)[C@@H]([C@H](C)/C=C/[C@H](C)C(C)C)CC[C@@H]12 [Calciferol],,,0 (inactive),0 (inactive),1 (active),0 (inactive),0 (inactive),0 (inactive),0 (inactive),0 (inactive),0 (inactive),0 (inactive),0 (inactive),0 (inactive),0 (inactive),0 (inactive),0 (inactive),9,,
N=C1NC(=O)/C(=C\c2ccc(O)cc2)S1 [Mirin],9,,1 (active),0 (inactive),0 (inactive),0 (inactive),0 (inactive),0 (inactive),0 (inactive),0 (inactive),0 (inactive),0 (inactive),1 (active),0 (inactive),0 (inactive),0 (inactive),0 (inactive),,,
Cc1cc2sc(NC(=O)Cc3ccccc3)nc2cc1Cl,,,0 (inactive),0 (inactive),1 (active),0 (inactive),1 (active),0 (inactive),0 (inactive),0 (inactive),0 (inactive),0 (inactive),0 (inactive),0 (inactive),0 (inactive),0 (inactive),0 (inactive),3,9,
O=c1c(-c2ccc(O)cc2)coc2cc(O)cc(O)c12 [Genistein],,,0 (inactive),0 (inactive),1 (active),1 (active),1 (active),0 (inactive),0 (inactive),0 (inactive),0 (inactive),0 (inactive),1 (active),1 (active),0 (inactive),1 (active),1 (active),9,9,
COc1ccc(-n2c(SCCCN3C(=O)c4cccc5cccc(c45)C3=O)nnc2-c2ccncc2)cc1,,,0 (inactive),0 (inactive),1 (active),0 (inactive),1 (active),0 (inactive),0 (inactive),0 (inactive),0 (inactive),0 (inactive),0 (inactive),0 (inactive),0 (inactive),0 (inactive),0 (inactive),3,3,
CC(=O)N1CCN(c2ccc(OC[C@H]3CO[C@](Cn4ccnc4)(c4ccc(Cl)cc4Cl)O3)cc2)CC1 [Ketoconazole],9,9,1 (active),0 (inactive),0 (inactive),0 (inactive),0 (inactive),0 (inactive),0 (inactive),0 (inactive),0 (inactive),0 (inactive),0 (inactive),0 (inactive),1 (active),0 (inactive),0 (inactive),,,
CC(C)(C)c1cc(/C=C(\C#N)C(N)=S)cc(C(C)(C)C)c1O,,9,0 (inactive),1 (active),1 (active),1 (active),0 (inactive),1 (active),1 (active),1 (active),1 (active),1 (active),0 (inactive),0 (inactive),1 (active),1 (active),0 (inactive),3,,9
CCOC(=O)C1=C[C@]2(CC)CCCN3CCc4c(n1c1ccccc41)[C@@H]32 [Vinpocetine],9,9,1 (active),0 (inactive),0 (inactive),0 (inactive),0 (inactive),1 (active),0 (inactive),0 (inactive),0 (inactive),0 (inactive),0 (inactive),0 (inactive),1 (active),0 (inactive),0 (inactive),,,9

# Source: the supplement of paper PMC7411054
